# Screening results deposited in PubChem BioAssay by National Center for Advancing Translational Sciences (NCATS).
# A selection: hits, their analogues and other compounds. The true share with any hit is near 2.8%.
# POLI inh – blocks human DNA polymerase iota activity; Pol iota fluorescent replication assay, 10 min; Q9UNA4; AID 588590; 390,000 compounds, 1% hits; Potency, µM (highest dose often 115 µM), for inactives: at the top dose activity, negative = inhibition, most hits filed as inhibitors; further: potency means the concentration at half of the fitted maximal effect
#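 Fluorescent replication assay read twice, at 0 min and 10 min after adding 50 nM (final) substrate. Enzyme (10 nM) and compounds were first incubated 15 min at room temperature; enzyme-free buffer wells were negative controls.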
# WRN inhibitor – inhibitors of human WRN helicase. Q14191. WRN helicase unwinding, fluorescent forked duplex, kinetic. Potency, µM (series often up to 114 µM), for inactives: at the top dose activity change, negative = inhibition, most hits filed as inhibitors. 360,000 compounds, 0.46% hits; further: potency means the concentration at half of the fitted maximal effect; on the % scale 0 is the no-effect control and ±100 the full control effect; nearly all actives have a fitted effect of over 55% in size
#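 Kinetic red-fluorescence monitoring (525/598 nm) tracks WRN helicase activity after 100 nM fluorophore-quencher forked duplex and 2 mM ATP are added to 20 nM enzyme pretreated 15 min at room temperature with compound.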
# POLB inh – DNA polymerase beta (human) inhibition; Potency, µM (series often up to 114 µM), without a hit: at the highest dose activity change, negative = inhibition, most hits filed as inhibitors; 340,000 compounds, 1.3% hits; AID 485314; Pol beta primer extension/strand displacement, fluorescence kinetic; further: potency means the concentration at half of the fitted maximal effect; on the % scale 0 is the no-effect control and ±100 the full control effect
#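 Enzyme-only controls used 10 nM Pol beta; buffer lacking enzyme served as negative control. Compound preincubated 15 min, then 50 nM substrate added; 0 and 10 min reads at room temperature.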
# POLH inh – blocks human DNA polymerase eta activity; recombinant Pol eta, fluorescent DNA replication assay; Potency, µM (highest dose often 114 µM), for inactives: at the highest dose activity change, negative = inhibition, usual class: inhibitors; 390,000 compounds, 1.2% hits; AID 588591; further: potency means the concentration at half of the fitted maximal effect; on the % scale 0 is the no-effect control and ±100 the full control effect
# Target sequence (Q9Y253 whole entry, looked up): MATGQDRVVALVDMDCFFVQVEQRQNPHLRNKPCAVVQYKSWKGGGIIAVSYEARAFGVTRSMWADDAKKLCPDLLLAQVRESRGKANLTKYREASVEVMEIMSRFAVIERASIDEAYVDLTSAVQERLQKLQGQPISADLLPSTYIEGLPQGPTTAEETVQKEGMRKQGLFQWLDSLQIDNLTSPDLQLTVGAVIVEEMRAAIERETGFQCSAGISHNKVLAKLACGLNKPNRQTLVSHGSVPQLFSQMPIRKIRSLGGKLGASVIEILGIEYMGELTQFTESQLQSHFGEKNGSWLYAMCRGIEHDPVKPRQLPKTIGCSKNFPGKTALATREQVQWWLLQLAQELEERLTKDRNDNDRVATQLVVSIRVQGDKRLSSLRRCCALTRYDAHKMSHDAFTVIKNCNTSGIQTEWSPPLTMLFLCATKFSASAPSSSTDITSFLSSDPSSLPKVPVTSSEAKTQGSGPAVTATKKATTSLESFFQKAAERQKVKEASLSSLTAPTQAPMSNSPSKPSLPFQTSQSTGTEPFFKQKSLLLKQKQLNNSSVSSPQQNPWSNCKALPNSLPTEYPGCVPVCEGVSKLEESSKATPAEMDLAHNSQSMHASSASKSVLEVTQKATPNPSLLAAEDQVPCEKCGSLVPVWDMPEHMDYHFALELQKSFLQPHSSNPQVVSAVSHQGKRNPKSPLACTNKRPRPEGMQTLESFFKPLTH
#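 Pol eta at 10 nM preincubated with compounds 15 min at room temperature; reaction started with fluorescent substrate (50 nM final) and read kinetically at 0 and 10 min.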
# Pol kappa inh – inhibitors of human DNA polymerase kappa; AID 588579; Q9UBT6; Potency, µM (top dose mostly 107 µM), inactives show at the highest dose activity, negative = inhibition, usual class: inhibitors; 400,000 compounds, 0.53% hits; purified Pol kappa, fluorescent DNA synthesis assay, 10 min; further: potency means the concentration at half of the fitted maximal effect; on the % scale 0 is the no-effect control and ±100 the full control effect
#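 Readout: fluorescence, taken kinetically at 0 and 10 min. Conditions: 10 nM Pol kappa, 15 min RT compound preincubation, 50 nM substrate final. Controls: enzyme-free buffer wells.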
# PI5P4Ka inh – inhibitors of human PI5P4K alpha | max response, % | PI5P4Kalpha enzyme, ADP-Glo luminescence, 60 min; stronger effect = lower value | 330,000 compounds, 1.2% hits | AID 652105 | P48426; active means max response of -50% or lower; inconclusive means between -30% and -50%; inactive means -30% or higher; further: value at the top dose of about 77 µM; on the % scale 0 is the no-effect control and ±100 the full control effect
#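 Controls without substrate or without enzyme flank wells where PI5P4Kalpha converts substrate using 5 microM ATP (final). Incubation lasts 60 minutes at room temperature; ADP formed is read by ADP-Glo luminescence.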
# * marks the source's active call; other numbers are inactive results; ? = inconclusive; . = no result shown; ! = not confirmed by another sample; [ ] = another dose, or the depositor's remark. Unless noted, the call rests on the fitted dose curve; in most records, active means well fitted curve in the direction sought with a large enough effect; inconclusive means small, poorly fitted or top-dose-only effect, or another doubt; inactive means no such curve, though single readings can be large; an effect the other way counts as inactive or inconclusive.
SMILES,POLI inh,WRN inhibitor,POLB inh,POLH inh,Pol kappa inh,PI5P4Ka inh
CN1C(=O)/C(=C\N2CCc3ccccc32)C(=O)NC1=S,?,50.1µM*,1.9%,-5.6%,-27.2%,?
Cc1cnc2c(C(=O)O)c(Cl)ccc2c1,.,.,.,.,14.5%[60.1 µM],.
N.N.N.N.N.N.N.N.N.N.N.N.N.N.O.O.[Ru+4].[Ru+5].[Ru+5],.,.,.,.,26.7µM*,.
Cc1[nH]n(-c2ccccc2)c(=O)c1C(c1cccc([N+](=O)[O-])c1O)c1c(C)[nH]n(-c2ccccc2)c1=O,0.282µM*,?,0.0%,-21.1%,-12.2%,-9.8
Cc1cc(/C=C/c2ccnc3ccccc23)ccc1N(CCCl)CCCl,?,.,.,.,-13.6%,.
CCOc1cc(OP(=S)(OC)OC)nc(CC)n1,.,.,.,.,13.2%[60.1 µM],.
COc1ccc(CN2C(=O)NC(=O)/C(=C\c3cc(OC)c(OC)c(OC)c3)C2=O)cc1,?,50.1µM*,-11.8%,-9.7%,-1.8%,?
CC(Cc1ccc(C(C)(C)C)cc1)CN1CCCCC1 (stereo not drawn),.,.,.,.,12.1%[60.1 µM],.
Cc1cc(/C=C/c2cccc3sc(C)[n+](CCCCI)c23)ccc1N(CCCl)CCCl,79.4µM*,.,.,.,56.2µM*,.
CCOc1ccc2nc(N=Nc3c(O)[nH]c(=O)[nH]c3=O)sc2c1,2.8%,1.7%,26.9%,?,-3.0%,-86.4*
O=C(NCc1ccccc1)c1cccc(Nc2nc3ccccc3n3nnnc23)c1,?,.,-10.8%,-9.2%,-3.3%,.
CC[C@@]1(O)C(=O)OCc2c1cc1n(c2=O)Cc2cc3c(O)cccc3nc2-1,.,.,.,.,29.9µM*,.
COc1cc(OC)c(OC)cc1/C=C1\C(=O)NC(=O)N(Cc2ccccc2)C1=O,?,79.4µM*,10.7%,-11.2%,-10.0%,-24.6
O=C1NC(=O)C(=Cc2ccc(N3CCN(C(=O)c4ccccc4)CC3)c([N+](=O)[O-])c2)C(=O)N1,33.6%,?,-9.6%,9.4%,-14.7%,-61.9*
CCOc1ccc2nc(N=Nc3c(O)[nH]c(=S)[nH]c3=O)sc2c1,101.7%,-24.9%,23.2%,?,-8.3%,-79.8*
NCCc1c[nH]c2ccc(O)cc12,.,.,.,.,-5.5%[60.1 µM],.
On1ccccc1=S,?,3.7%,.,1.5%,-6.3%,-100.2*
CC1=Nc2ccccc2/C1=C/c1c(O)[nH]c(=O)[nH]c1=O,?,-1.3%,1.4%,-1.2%,-2.3%,-21.2
C[S@@](=O)CCCCN=C=S,.,.,.,.,13.7%[60.1 µM],.
Cc1c(N=Nc2c(O)[nH]c(=S)[nH]c2=O)c(=O)n(-c2ccccc2)n1C,98.7%,-11.7%,12.9%,-1.9%,-10.1%,-12.4
COC1=C[C@H]2[C@H]3Cc4ccc(OC)c(O)c4[C@@]2(CCN3C)CC1=O,.,.,.,.,-8.6%[19.4 µM],.
Cc1ccnc(-n2c(C)cc(C=C3C(=O)N(C)C(=S)N(C)C3=O)c2C)c1,?,?,13.3%,8.0%,-25.1%,?
COc1ccc(N2C(=O)NC(=O)/C(=C\c3cn(CC(=O)N4CCOCC4)c4ccccc34)C2=O)c(OC)c1,12.6µM*,-9.3%,-18.4%,0.5%,4.1%,0.8
CCN(CC)c1ccc(/C=C2\C(=O)NC(=S)N(C)C2=O)o1,51.9%,-18.3%,-7.7%,-19.3%,-2.6%,-3.4
NC(N)=NCCC[C@H](N)C(=O)O,?,.,-10.6%[57.1 µM],-2.0%[57.1 µM],1.3%[60.1 µM],.
SMILES,POLI inh,WRN inhibitor,POLB inh,POLH inh,Pol kappa inh,PI5P4Ka inh
CN1C(=O)C(=Cc2ccc(N3CCOCC3)c([N+](=O)[O-])c2)C(=O)N(C)C1=O,.,.,7.9%,.,.,.
COc1ccc2c(c1)c(C(=O)O)c(C)n2CC(C)C,8.1%,2.0%,9.4%,-5.8%,-6.6%,.
CC1Cc2ccccc2N1C(=O)COC(=O)c1ccc(Cl)nc1 (stereo not drawn),168.1%,3.1%,7.8%,-23.2%,-4.3%,5.1
CC1(C)C(=O)CC[C@]2(C)C3C(=O)C=C4[C@H]5C[C@@](C)(C(=O)O)CC[C@]5(C)CC[C@]4(C)[C@]3(C)CC[C@@H]12 (stereo partly drawn),18.5%,18.4%,44.7µM*,-14.7%,4.6%,-4.8
Cc1cc(C=C2C(=O)N(C)C(=S)N(C)C2=O)c(C)n1-c1ccncc1,-94.6%,?,?,35.5µM*,-37.1%,?
CCc1ccc(N2C(=O)NC(=O)/C(=C\c3cccn3CCOc3ccc(C(C)C)cc3)C2=O)cc1,?,2.1%,0.3%,-20.1%,5.2%,-23.3
CCOc1ccc(N2C(=O)NC(=O)/C(=C\c3ccc(N4CCCCC4)o3)C2=O)cc1,30.7%,2.7%,3.7%[57.1 µM],-20.8%,-5.5%,2.5
O=C(O)c1ccccc1-c1c2cc(Br)c(=O)cc-2oc2[c]([Hg])c(O)c(Br)cc12,.,.,.,.,15.8µM*,.
CC(=O)N1C[C@H](O)C[C@H]1C(=O)O,?,9.6%,.,4.0%,6.0%,-6.8
Cc1ccc(N2C(=O)/C(=C/c3ccc(CN(CCC#N)S(C)(=O)=O)o3)C(=O)NC2=S)cc1,3.16µM*,50.1µM*,6.31µM*,2.24µM*,17.8µM*,-70.9*
C/C1=C\[C@@H](C)C/C=C/[C@H]2[C@@H]3O[C@]3(C)[C@@H](C)[C@H]3[C@H](Cc4c[nH]c5ccccc45)NC(=O)[C@]32C(=O)/C=C/C(=O)[C@@H]1O,?,-3.7%,22.4µM*,?,?,?
CCN(CC)C(=O)Cn1cc(/C=C2\C(=O)NC(=O)N(c3ccccc3F)C2=O)c2ccccc21,68.8%,-33.8%,23.0%,12.6%,-3.6%,-2.6
CCCCC/C=C\C/C=C\C/C=C\C/C=C\CCCC(=O)O,.,.,.,.,12.6µM*!,.
COCCNC(=O)Cn1cc(/C=C2\C(=O)NC(=O)N(c3ccccc3F)C2=O)c2ccccc21,20µM*,-5.2%,3.0%,-6.8%,7.8%,2.1
O=C1C(Cl)=CC(=Nc2ccc(O)cc2)C=C1Cl,?,-17.3%,.,?,-30.0%,-98.1*
CC(=O)OCC1=C[C@H]2[C@@H]3C(C)(C)[C@]3(OC(=O)Cc3ccccc3)C[C@@H](C)[C@]2(O)[C@@H]2C=C(C)C(=O)[C@@]2(O)C1,.,.,.,.,-3.2%[12 µM],.
CCC1(C)OC(c2ccccc2)=C/C(=C/C=C2C(=O)NC(=O)NC2=O)O1 (stereo not drawn),28.2µM*,?,?,-17.5%,-25.6%,-16.1
CCn1cc(C=C2C(=O)NC(=O)NC2=O)c2ccccc21,20µM*,-26.9%,?,6.9%,-17.4%,-25.1
Cc1ncc2n1-c1ccc(Cl)cc1C(c1ccccc1F)=NC2O (stereo not drawn),.,.,.,.,16.3%[60.1 µM],.
O=[As](O)(O)c1ccc(N=Nc2ccc(O)cc2)cc1,-6.4%,6.1%,1.8%,5.5%,2.7%,-12.9
